Rows were chosen to be rich in hits. Some 12% of all compounds tested hit in one or more screens of this group.
Sfp PPTase inh: blocks B. subtilis Sfp PPTase activity | Biochemical Sfp PPTase activity, qHTS | Q9F4F7 | AID 1490 | 3.5% of 310,000 active | Potency, µM, without a hit: largest response in the series, negative = inhibition, actives largely listed as inhibitors;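 further: the enzyme is Sfp with the accession as filed and its product quenches rhodamine fluorescence; 0% = enzyme reaction without inhibitor and -100% = no enzyme wells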
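Fluorescence-quenching assay with 15 nM Sfp, 5 uM rhodamine-CoA and 12.5 uM BHQ-2-labelled ybbR peptide in pH 7.6 Hepes/MgCl2 buffer. Enzyme was pre-incubated with compound for 15 min at room temperature. Rate was taken from the 30-min fluorescence change (525/598 nm).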
HP1b chromo inh: HP1-beta chromodomain-methylated histone interaction inhibition | P83916 | AlphaScreen HP1-beta / biotin-H3K9me3 peptide binding | Potency, µM (series often up to 114 µM), inactives show at the highest dose activity change, negative = inhibition, hits mostly inhibitors | 0.56% of 390,000 active | AID 540317; further: nearly all actives have a fitted effect of over 70% in size
Target sequence (P83916 whole entry, looked up): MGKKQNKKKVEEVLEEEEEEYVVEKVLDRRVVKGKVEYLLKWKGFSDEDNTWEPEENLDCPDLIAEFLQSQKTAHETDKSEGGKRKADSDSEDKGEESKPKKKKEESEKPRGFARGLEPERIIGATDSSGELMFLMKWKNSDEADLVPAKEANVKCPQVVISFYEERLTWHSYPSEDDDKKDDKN
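Compound inhibition of the preformed complex between 50 nM HP1-beta and 50 nM biotinylated H3K9me3 peptide was read by AlphaScreen. Buffer was PBS pH 7.4 with 0.01% Tween-20. Incubations ran 30 min at room temperature, with 10 ug/mL donor/acceptor beads.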
G9a inh: G9a (human) methyltransferase inhibition; AID 504332; G9a H3K9 monomethylation, AlphaScreen, 2 h; Potency, µM (series often up to 102 µM), for the others: at the highest dose activity, negative = inhibition, actives largely listed as inhibitors; Q96KQ7; 8.8% of 350,000 active; further: on the % scale 0 is the no-effect control and ±100 the full control effect; nearly all actives have a fitted effect of over 75% in size
Target sequence (Q96KQ7 913-1193 limits assumed): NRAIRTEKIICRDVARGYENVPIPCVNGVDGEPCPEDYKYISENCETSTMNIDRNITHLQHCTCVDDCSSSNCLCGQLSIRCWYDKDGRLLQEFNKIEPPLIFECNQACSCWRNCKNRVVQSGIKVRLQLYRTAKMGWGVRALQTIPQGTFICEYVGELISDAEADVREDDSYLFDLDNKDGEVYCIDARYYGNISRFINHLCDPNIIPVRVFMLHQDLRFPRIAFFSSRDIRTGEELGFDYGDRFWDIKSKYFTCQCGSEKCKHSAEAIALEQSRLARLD
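Using a bead-based AlphaScreen, monomethylated H3K9 product from 2 h room-temperature reactions (G9a 20 nM, peptide 500 nM, SAM 20 uM) was detected with 0.5 ug/mL rabbit anti-H3K9me1 antibody.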
JMJD2A Tudor: blocks the human JMJD2A Tudor domain. O75164. AlphaScreen JMJD2A-Tudor / H3K4me3 peptide binding. Potency, µM (doses to about 114 µM), inactives show top-dose activity change, negative = inhibition, most hits filed as inhibitors. 4.4% of 390,000 active. AID 504339; further: on the % scale 0 is the no-effect control and ±100 the full control effect; nearly all actives have a fitted effect of over 50% in size
BAZ2B block: BAZ2B (human) inhibition | AlphaScreen BAZ2B-H3K14Ac peptide displacement | 4.4% of 360,000 active | Q9UIF8 | Potency, µM (top dose mostly 114 µM), for inactives: at the highest dose activity change, negative = inhibition, most hits filed as inhibitors; further: on the % scale 0 is the no-effect control and ±100 the full control effect; nearly all actives have a fitted effect of over 60% in size
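In this displacement format the biotinylated H3(5-23) peptide acetylated at Lys14 serves as ligand at 50 nM, with BAZ2B at 50 nM in PBS pH 7.4 containing 0.01% Tween-20. Donor and acceptor beads are 10 ug/mL final.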
An asterisk follows results filed as active; [ ] = dose if it differs, or a comment. The call rests on the fitted dose curve; in most records, active means well fitted curve in the direction sought with a large enough effect; inconclusive means small, poorly fitted or top-dose-only effect, or another doubt; inactive means no such curve, though single readings can be large; an effect the other way counts as inactive or inconclusive. Potency means the concentration at half of the fitted maximal effect.

Screening Oc1ccc2c(c1)c1ccccc1c1ncccc21 returned HP1b chromo inh 6% and JMJD2A Tudor -10%.
For COc1ccc(C(=O)N/C(=C/c2cccnc2)C(=O)Nc2cccc(C(C)=O)c2)cc1OC the results were Sfp PPTase inh 17%, HP1b chromo inh 1%, G9a inh 0%[12.7 µM], JMJD2A Tudor 56µM* and BAZ2B block 3%.
Screening OC[C@H]1OC(O)[C@@H](O)[C@@H](O)[C@H]1O (some centres undefined) returned Sfp PPTase inh -9%.
Screening Clc1cccc(-c2noc3ncnc(NC4CCCCC4)c23)c1 returned HP1b chromo inh 48%, G9a inh 3%[59 µM], JMJD2A Tudor -5% and BAZ2B block -1%.
COc1ccc(/C=C/C(=O)Oc2ccc(C)c(C)c2)cc1OC was read as Sfp PPTase inh 8.9µM*, HP1b chromo inh 32%, G9a inh 49% and JMJD2A Tudor 26%.
`Oc1ccc(NC(=S)Nc2ccc(F)cc2)cc1` gave Sfp PPTase inh -12%, HP1b chromo inh 45%, G9a inh 6%[59 µM], JMJD2A Tudor -7% and BAZ2B block -18%.
Screening C#CCOCCOCCOCCNc1nc(N2CCN(C(=O)[C@H](CCC(=O)O)n3cc(C(N)[C@H](C)CC)nn3)CC2)nc(N2CCN(C(=O)[C@H](Cc3ccc(O)cc3)n3cc(C(N)[C@H](C)CC)nn3)CC2)n1 (some centres undefined) returned Sfp PPTase inh 9%, HP1b chromo inh 76%, G9a inh -130%[59 µM], JMJD2A Tudor 40µM* and BAZ2B block 50µM*.
For CCC(C)c1ccccc1N1CC(C(=O)Nc2ccc(S(=O)(=O)N3CCOCC3)cc2)CC1=O (centres undefined) the results were HP1b chromo inh 8%, G9a inh 50µM*, JMJD2A Tudor -20% and BAZ2B block 11%.
`Cc1ccc(NC(=O)c2nc(S(=O)(=O)Cc3ccccc3C)ncc2Cl)cc1C` gave Sfp PPTase inh -16%, HP1b chromo inh -24%[57 µM], G9a inh 45µM*, JMJD2A Tudor 13µM* and BAZ2B block -34%.
`O=C(NNC(=O)c1cnccn1)c1ccc(Cl)c(Cl)c1` gave Sfp PPTase inh 13%, HP1b chromo inh 48%, G9a inh 32%, JMJD2A Tudor -7% and BAZ2B block 6%.
Screening CCc1nc(N2CCC(C)CC2)c2oc3ccccc3c2n1 returned Sfp PPTase inh inconclusive, HP1b chromo inh 65%, G9a inh 40µM*, JMJD2A Tudor -1% and BAZ2B block -2%.
`CCC(=O)c1ccc(OCC(=O)OCC(=O)NCC2CCCCC2)cc1` gave HP1b chromo inh inconclusive, G9a inh 11%[0.501 µM], JMJD2A Tudor -12% and BAZ2B block -4%.
For CNC(=S)N(CCO)Cc1cc2cc3c(cc2[nH]c1=O)OCO3 the results were Sfp PPTase inh 11%, HP1b chromo inh 26%, G9a inh 4%[2.33 µM], JMJD2A Tudor -6% and BAZ2B block 4%.
`C#CCOCCOCCOCCNc1nc(N2CCOCC2)nc(N2CCN(C(=O)[C@H](Cc3ccc(O)cc3)n3cc([C@@H](N)C(C)CC)nn3)CC2)n1` (some centres undefined) gave Sfp PPTase inh 9%, HP1b chromo inh 7%, G9a inh inconclusive, JMJD2A Tudor inconclusive and BAZ2B block -30%.
CC1(C)Cc2c(sc3ncnc(NN)c23)CO1 was read as Sfp PPTase inh 40µM*, HP1b chromo inh 20%, G9a inh 19%, JMJD2A Tudor 50µM* and BAZ2B block 79µM*.
CCOc1ccc(CCNC(=O)C2CCN(S(=O)(=O)CC)CC2)cc1OCC was read as Sfp PPTase inh 18%, HP1b chromo inh 19%, G9a inh 32%[12.7 µM], JMJD2A Tudor -9% and BAZ2B block 4%.
`Cc1ccccc1Nc1nc(=O)c2cc([N+](=O)[O-])ccc2s1` gave Sfp PPTase inh inconclusive, HP1b chromo inh 8%, G9a inh 35µM*, JMJD2A Tudor -8% and BAZ2B block 21%.
Screening O=C(O)CCc1ccc(-c2ccc(F)cc2)n1CCC(=O)O returned Sfp PPTase inh inconclusive, HP1b chromo inh 30%, G9a inh 11µM*, JMJD2A Tudor -20% and BAZ2B block -21%.
COc1cc(NC(=S)N2CCN(C(=O)c3ccco3)CC2)c(OC)cc1Cl was read as Sfp PPTase inh 56µM*, HP1b chromo inh -29%, G9a inh inconclusive, JMJD2A Tudor inconclusive and BAZ2B block -1%.

Screening data as filed in PubChem BioAssay.
